The panel holds about 79,000 compounds, 15% with a hit somewhere; the sample as a whole holds those more often. Unmarked numbers belong to inactive results. The source made the active and inactive calls. No stated cut-off is given here; in the data, active means growth inhibition above about 70%; inactive means the rest.
Tests used:
[1] = NCI Yeast Anticancer Drug Screen. Data for the rad52 strain (AID 147);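 further: 0% = growth of vehicle-treated control cultures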; details: S. cerevisiae rad52 mutant growth inhibition, active compounds read high
In short: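 Compounds are applied to a genetically defined yeast strain lacking normal DNA damage repair, and inhibition of growth is expressed relative to cultures given vehicle only.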

[2] = NCI Yeast Anticancer Drug Screen. Data for the wt1 strain (AID 149);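 further: 0% = growth of vehicle-treated wt1 cultures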; details: S. cerevisiae wt1 strain (SPY 50644) growth inhibition, active compounds read high
In short: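 Growth inhibition read against vehicle controls after compound exposure of the wt1 yeast strain.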

[3] = NCI Yeast Anticancer Drug Screen. Data for the rad50EPP+ strain (AID 151);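 further: 0% = growth of vehicle-treated control cultures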; details: S. cerevisiae rad50 mutant strain, active compounds read high
In short: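 Compounds were applied to the rad50EPP+ yeast strain, which bears a defined DNA repair alteration, and growth inhibition was determined relative to vehicle-treated cultures.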

[4] = NCI Yeast Anticancer Drug Screen. Data for the rad50 strain (AID 155);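 further: 0% = growth of vehicle-only cultures of the same strain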; details: S. cerevisiae rad50 strain growth inhibition, active compounds read high
In short: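 Readout: growth inhibition relative to vehicle-treated cultures. Compound exposure was carried out in a genetically defined yeast strain deficient in DNA damage repair.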

[5] = NCI Yeast Anticancer Drug Screen. Data for the mec2-1 strain (AID 157); details: S. cerevisiae mec2-1 strain, active compounds read high
In short: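 Strain: mec2-1 (DNA repair/cell cycle alteration). Compound exposure, then growth measured; inhibition expressed relative to vehicle.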

[6] = NCI Yeast Anticancer Drug Screen. Data for the rad14 strain (AID 159);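 further: 0% = growth of vehicle-treated control cultures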; details: S. cerevisiae rad14 strain growth inhibition, active compounds read high
In short: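 Growth inhibition vs vehicle controls; genetically altered yeast strain (DNA damage repair defect) treated with test compounds.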

[7] = NCI Yeast Anticancer Drug Screen. Data for the sgs1 mgt1 strain (AID 161);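 further: 0% = growth of cultures given vehicle only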; details: S. cerevisiae sgs1 mgt1 strain, active compounds read high
In short: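 Genetically altered yeast, compound exposure, growth inhibition relative to vehicle.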

[8] = NCI Yeast Anticancer Drug Screen. Data for the CLN2oe strain (AID 163);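 further: 0% = growth of vehicle-only control cultures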; details: S. cerevisiae CLN2oe strain, active compounds read high
In short: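 Growth of a genetically modified yeast strain is measured after compound exposure and compared with cultures given vehicle alone.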

[9] = NCI Yeast Anticancer Drug Screen. Data for the cln2 rad14 strain (AID 165);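 further: 0% = growth equal to vehicle treated cultures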; details: S. cerevisiae cln2 rad14 strain, active compounds read high
In short: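 Compounds are applied to the cln2 rad14 yeast strain, and growth is then compared with that of vehicle-treated cultures to give inhibition.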

[10] = NCI Yeast Anticancer Drug Screen. Data for the bub3 strain (AID 167); details: S. cerevisiae bub3 mutant strain, active compounds read high
In short: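 Readout: yeast growth inhibition, expressed relative to vehicle-only wells. The test organism is a mutant strain from a panel with lesions in DNA repair or checkpoint genes.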

[11] = NCI Yeast Anticancer Drug Screen. Data for the wt2 strain (AID 169);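 further: 0% = growth of vehicle-treated yeast cultures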; details: S. cerevisiae wt2 strain growth inhibition, active compounds read high
In short: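 This strain belongs to a panel of yeast strains with defined genetic alterations in DNA damage repair or cell cycle control. Compounds are applied, and growth inhibition is measured against vehicle-treated cultures.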

[12] = NCI Yeast Anticancer Drug Screen. Data for the mlh1 strain (AID 171);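 further: 0% = growth of vehicle-treated control cultures of the same strain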; details: S. cerevisiae mlh1 strain growth inhibition, active compounds read high
In short: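 Growth of the mutant yeast strain after compound exposure, expressed as inhibition relative to vehicle-only controls.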

[13] = NCI Yeast Anticancer Drug Screen. Data for the sgs1 strain (AID 173);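 further: 0% = growth of vehicle-only control cultures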; details: S. cerevisiae sgs1 mutant, active compounds read high
In short: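 Growth of a yeast strain bearing a defined genetic alteration is measured after compound treatment. Inhibition is expressed relative to vehicle-only controls.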

[14] = NCI Yeast Anticancer Drug Screen. Data for the mlh1 rad18 strain (AID 175); details: S. cerevisiae mlh1 rad18 strain growth inhibition, active compounds read high
In short: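 Read-out is yeast growth inhibition, calculated against vehicle-only controls. The compound was applied to a strain engineered with DNA damage repair alterations.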

[15] = NCI Yeast Anticancer Drug Screen. Data for the rad18 strain (AID 177); details: S. cerevisiae rad18 mutant growth inhibition, active compounds read high
In short: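 Growth of the mutant yeast strain after compound exposure, normalised to vehicle-only cultures.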

[16] = at 5.0 µM (retest, dose inferred, filed as 0.5)
[17] = at 50.0 µM (retest, dose inferred, filed as 5.0)

O=C1CSC(=S)N1Cc1ccc(Cl)cc1Cl
growth inhibition ([1]; at 1.2 µM): -4%
growth inhibition ([1]; at 3.7 µM): 8%
growth inhibition ([1]; at 11.0 µM): 98% (active)
growth inhibition ([1]; at 33.0 µM): 99% (active)
growth inhibition ([1]; at 100.0 µM): 98% (active)
growth inhibition ([2]; at 1.2 µM): 1%
growth inhibition ([2]; at 3.7 µM): 24%
growth inhibition ([2]; at 11.0 µM): 99% (active)
growth inhibition ([2]; at 33.0 µM): 99% (active)
growth inhibition ([2]; at 100.0 µM): 97% (active)
growth inhibition ([3]; at 1.2 µM): 12%
growth inhibition ([3]; at 3.7 µM): 72% (active)
growth inhibition ([3]; at 11.0 µM): 97% (active)
growth inhibition ([3]; at 33.0 µM): 99% (active)
growth inhibition ([3]; at 100.0 µM): 98% (active)
growth inhibition ([4]; at 1.2 µM): -6%
growth inhibition ([4]; at 3.7 µM): 26%
growth inhibition [4, 16]: 29%
growth inhibition ([4]; at 11.0 µM): 99% (active)
growth inhibition ([4]; at 33.0 µM): 99% (active)
growth inhibition [4, 17]: 98% (active)
growth inhibition ([4]; at 50.0 µM): 99.1% (active)
growth inhibition ([4]; at 100.0 µM): 98% (active)
growth inhibition ([5]; at 1.2 µM): 1%
growth inhibition ([5]; at 3.7 µM): -1%
growth inhibition [5, 16]: 10%
growth inhibition ([5]; at 11.0 µM): 93% (active)
growth inhibition ([5]; at 33.0 µM): 99% (active)
growth inhibition [5, 17]: 99% (active)
growth inhibition ([5]; at 50.0 µM): 99.3% (active)
growth inhibition ([5]; at 100.0 µM): 99% (active)
growth inhibition ([6]; at 1.2 µM): 3%
growth inhibition ([6]; at 3.7 µM): 20%
growth inhibition ([6]; at 11.0 µM): 99% (active)
growth inhibition ([6]; at 33.0 µM): 100% (active)
growth inhibition ([6]; at 100.0 µM): 99% (active)
growth inhibition [7, 16]: 41%
growth inhibition [7, 17]: 99% (active)
growth inhibition ([7]; at 50.0 µM): 99.4% (active)
growth inhibition ([8]; at 1.2 µM): -10%
growth inhibition ([8]; at 3.7 µM): -11%
growth inhibition ([8]; at 11.0 µM): 96% (active)
growth inhibition ([8]; at 33.0 µM): 99% (active)
growth inhibition ([8]; at 100.0 µM): 98% (active)
growth inhibition [9, 16]: 0%
growth inhibition [9, 17]: 99% (active)
growth inhibition ([9]; at 50.0 µM): 98.8% (active)
growth inhibition ([10]; at 1.2 µM): -9%
growth inhibition ([10]; at 3.7 µM): 15%
growth inhibition [10, 16]: 14%
growth inhibition ([10]; at 11.0 µM): 99% (active)
growth inhibition ([10]; at 33.0 µM): 99% (active)
growth inhibition [10, 17]: 98% (active)
growth inhibition ([10]; at 50.0 µM): 99.3% (active)
growth inhibition ([10]; at 100.0 µM): 99% (active)
growth inhibition ([11]; at 1.2 µM): 12%
growth inhibition ([11]; at 3.7 µM): 55%
growth inhibition ([11]; at 11.0 µM): 100% (active)
growth inhibition ([11]; at 33.0 µM): 100% (active)
growth inhibition ([11]; at 100.0 µM): 99% (active)
growth inhibition ([12]; at 1.2 µM): -13%
growth inhibition ([12]; at 3.7 µM): 8%
growth inhibition ([12]; at 11.0 µM): 99% (active)
growth inhibition ([12]; at 33.0 µM): 99% (active)
growth inhibition ([12]; at 100.0 µM): 99% (active)
growth inhibition ([13]; at 1.2 µM): 2%
growth inhibition ([13]; at 3.7 µM): 33%
growth inhibition ([13]; at 11.0 µM): 99% (active)
growth inhibition ([13]; at 33.0 µM): 99% (active)
growth inhibition ([13]; at 100.0 µM): 99% (active)
growth inhibition [14, 16]: 66%
growth inhibition [14, 17]: 98% (active)
growth inhibition ([14]; at 50.0 µM): 97% (active)
growth inhibition ([15]; at 1.2 µM): -6%
growth inhibition ([15]; at 3.7 µM): 27%
growth inhibition ([15]; at 11.0 µM): 99% (active)
growth inhibition ([15]; at 33.0 µM): 99% (active)
growth inhibition ([15]; at 100.0 µM): 98% (active)

CC1OC(OC2CCCc3c(O)c4c(c(O)c32)C(=O)c2ccccc2C4=O)CC(N)C1O (stereo not drawn)
growth inhibition ([1]; at 1.2 µM): 3%
growth inhibition ([1]; at 3.7 µM): 46%
growth inhibition ([1]; at 11.0 µM): 94% (active)
growth inhibition ([1]; at 33.0 µM): 98% (active)
growth inhibition ([1]; at 100.0 µM): 99% (active)
growth inhibition ([2]; at 1.2 µM): 1%
growth inhibition ([2]; at 3.7 µM): 12%
growth inhibition ([2]; at 11.0 µM): 35%
growth inhibition ([2]; at 33.0 µM): 92% (active)
growth inhibition ([2]; at 100.0 µM): 99% (active)
growth inhibition ([3]; at 1.2 µM): 10%
growth inhibition ([3]; at 3.7 µM): 30%
growth inhibition ([3]; at 11.0 µM): 73% (active)
growth inhibition ([3]; at 33.0 µM): 97% (active)
growth inhibition ([3]; at 100.0 µM): 98% (active)
growth inhibition ([4]; at 1.2 µM): -49%
growth inhibition ([4]; at 3.7 µM): 41%
growth inhibition [4, 16]: 60%
growth inhibition ([4]; at 11.0 µM): 95% (active)
growth inhibition ([4]; at 33.0 µM): 99% (active)
growth inhibition [4, 17]: 98% (active)
growth inhibition ([4]; at 50.0 µM): 80.7% (active)
growth inhibition ([4]; at 100.0 µM): 98% (active)
growth inhibition ([5]; at 1.2 µM): 0%
growth inhibition ([5]; at 3.7 µM): -2%
growth inhibition [5, 16]: 8%
growth inhibition ([5]; at 11.0 µM): 4%
growth inhibition ([5]; at 33.0 µM): 82% (active)
growth inhibition [5, 17]: 99% (active)
growth inhibition ([5]; at 50.0 µM): 53%
growth inhibition ([5]; at 100.0 µM): 99% (active)
growth inhibition ([6]; at 1.2 µM): 2%
growth inhibition ([6]; at 3.7 µM): 12%
growth inhibition ([6]; at 11.0 µM): 55%
growth inhibition ([6]; at 33.0 µM): 99% (active)
growth inhibition ([6]; at 100.0 µM): 99% (active)
growth inhibition [7, 16]: 14%
growth inhibition [7, 17]: 98% (active)
growth inhibition ([7]; at 50.0 µM): 70.5% (active)
growth inhibition ([8]; at 1.2 µM): 2%
growth inhibition ([8]; at 3.7 µM): -1%
growth inhibition ([8]; at 11.0 µM): 2%
growth inhibition ([8]; at 33.0 µM): 84% (active)
growth inhibition ([8]; at 100.0 µM): 98% (active)
growth inhibition [9, 16]: -3%
growth inhibition [9, 17]: 98% (active)
growth inhibition ([9]; at 50.0 µM): 43.9%
growth inhibition ([10]; at 1.2 µM): -4%
growth inhibition ([10]; at 3.7 µM): -5%
growth inhibition [10, 16]: 2%
growth inhibition ([10]; at 11.0 µM): -7%
growth inhibition ([10]; at 33.0 µM): 89% (active)
growth inhibition [10, 17]: 98% (active)
growth inhibition ([10]; at 50.0 µM): 52.8%
growth inhibition ([10]; at 100.0 µM): 98% (active)
growth inhibition ([11]; at 1.2 µM): 4%
growth inhibition ([11]; at 3.7 µM): 9%
growth inhibition ([11]; at 11.0 µM): 61%
growth inhibition ([11]; at 33.0 µM): 97% (active)
growth inhibition ([11]; at 100.0 µM): 99% (active)
